Drawing on PubChem BioAssay, this text covers z-score and composite z-score for 10 molecules.

Assay [1] in a line: HepG2 liver cancer cell viability effects, profiling panel, resazurin fluorescence, 24 h, PK04 Diversity Set (AID 1172). As to conditions: higher = more signal.
Assay [2] can be described thus: basal S. cerevisiae growth modulation, no modifier, primary screen, OD600, strain BY4716, 24 h, basal condition (AID 1173). As to conditions: OD600, 24 h, higher = more signal, called active from +8 up or from −8 down.
Assay [3] is described as follows: MM1S myeloma cell viability, profiling panel, resazurin fluorescence, basal, 24 h, PK04 Diversity Set (AID 1174).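 Note: MM1S multiple myeloma cell line.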 The note with it: higher = more signal, called active from +8 up or from −8 down.
The target in assay [4] is Dihydroorotate dehydrogenase (quinone), mitochondrial (Plasmodium falciparum (isolate 3D7)) (UniProt Q08210). Description: PfDHODH enzyme inhibitors, primary screen, biochemical, C-terminal His tag, absorbance 600 nm (AID 1175).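 Note: recombinant parasite enzyme with a five histidine tag at its C terminus.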 The note with it: DCIP absorbance 600 nm, higher = more signal, called active from +8 up or from −8 down.
Chain of Dihydroorotate dehydrogenase (quinone), mitochondrial (Plasmodium falciparum (isolate 3D7)) (Q08210 whole entry, looked up): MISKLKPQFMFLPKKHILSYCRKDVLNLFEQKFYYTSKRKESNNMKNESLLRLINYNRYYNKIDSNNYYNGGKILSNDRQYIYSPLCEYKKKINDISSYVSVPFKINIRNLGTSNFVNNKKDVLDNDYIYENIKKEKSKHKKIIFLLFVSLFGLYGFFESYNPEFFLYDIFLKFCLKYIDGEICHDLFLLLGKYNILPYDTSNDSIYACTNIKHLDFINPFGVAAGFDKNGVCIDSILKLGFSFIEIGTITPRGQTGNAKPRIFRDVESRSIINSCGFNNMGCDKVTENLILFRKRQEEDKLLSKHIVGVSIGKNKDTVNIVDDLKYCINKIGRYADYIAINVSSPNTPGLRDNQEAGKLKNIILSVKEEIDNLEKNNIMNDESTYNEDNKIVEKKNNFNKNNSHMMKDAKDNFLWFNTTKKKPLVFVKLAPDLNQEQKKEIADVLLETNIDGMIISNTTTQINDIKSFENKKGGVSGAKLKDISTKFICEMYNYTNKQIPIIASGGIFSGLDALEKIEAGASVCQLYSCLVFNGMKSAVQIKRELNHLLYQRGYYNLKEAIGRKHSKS
Assay [5] is described as follows: P. aeruginosa biofilm formation inhibitors, primary screen, strain PAO1, LB-PBS medium, absorbance 600 nm (AID 1176). As to conditions: P. aeruginosa PAO1 growth/biofilm, A600, 12 h; higher = more signal.
Assay [6] in a line: S. cerevisiae RM11-1a growth modifiers, primary screen, strain RM11-1a, OD600, basal, 24 h (AID 1177).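 Note: cultures grown under basal conditions with no added stressor.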 The note with it: OD600, 24 h, higher = more signal, called active from +8 up or from −8 down.
A short description of assay [7]: E. coli acrAB mutant growth effects, primary screen, E. coli filamentation inducers, strain DRC39, OD650, 24 h (AID 1178).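 Note: growth measured as culture turbidity by optical density at 650 nm.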 As to conditions: higher = more signal, called active from +8 up or from −8 down.
Assay [8] can be described thus: E. coli acrAB mutant growth effects, primary screen, E. coli filamentation inducers, strain DRC39, OD650, 48 h (AID 1179).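 Note: screen aims at cell division blockers that make cells filament.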 As to conditions: E. coli DRC39 delta-acrAB growth, higher = more signal, called active from +8 up or from −8 down.
The nature of assay [9]: RPMI8226 myeloma cell viability, profiling panel, resazurin fluorescence, basal, 24 h, PK04 Diversity Set (AID 1180).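 Note: RPMI8826 multiple myeloma cell line at 5000 cells per well.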 As to conditions: higher = more signal.
In assay [10] the target is E3 ubiquitin-protein ligase XIAP (Homo sapiens) (UniProt P98170). Description: XIAP binders, primary screen, biophysical, small-molecule microarray, fluorescence 635 nm (AID 1181).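 Note: score merges 667 nm emission and signal to noise over triplicate slides.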 As to conditions: small-molecule microarray binding, higher = more signal.
Chain of E3 ubiquitin-protein ligase XIAP (Homo sapiens) (P98170 whole entry, looked up): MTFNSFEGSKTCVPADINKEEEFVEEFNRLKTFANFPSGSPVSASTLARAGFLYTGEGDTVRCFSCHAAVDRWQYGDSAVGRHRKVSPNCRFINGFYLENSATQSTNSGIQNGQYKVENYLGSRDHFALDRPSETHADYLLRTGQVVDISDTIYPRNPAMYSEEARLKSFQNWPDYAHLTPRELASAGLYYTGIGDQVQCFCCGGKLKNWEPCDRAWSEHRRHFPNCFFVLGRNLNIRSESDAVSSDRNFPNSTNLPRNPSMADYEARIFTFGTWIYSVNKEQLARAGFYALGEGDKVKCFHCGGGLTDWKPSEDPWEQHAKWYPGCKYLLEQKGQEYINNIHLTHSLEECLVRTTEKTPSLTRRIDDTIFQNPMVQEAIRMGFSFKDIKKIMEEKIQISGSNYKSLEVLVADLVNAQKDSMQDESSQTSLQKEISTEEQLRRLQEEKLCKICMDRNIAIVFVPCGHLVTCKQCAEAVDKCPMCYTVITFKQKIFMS
Assay [11] has as its system XIP peptide (Xip251-270) binding. Description: small-molecule binders of XIP peptide, primary screen, biochemical, small-molecule microarray, fluorescence 635/667 nm, 0.1 µg/mL protein (AID 1182). As to conditions: fluorescent protein binding, 635 nm, higher = more signal, called active from +8 up or from −8 down.
The test system of the next assay is XIP peptide (Xip251-270). Kind of assay: small-molecule binders of XIP peptide, primary screen, biochemical, small-molecule microarray, fluorescence 635/667 nm, 0.5 µg/mL protein (AID 1183). The note with it: small-molecule microarray binding, fluorescence 635 nm; higher = more signal.
A short description of assay [12]: Plasmodium falciparum growth inhibition, primary screen, strain 3D7, DAPI fluorescence, 100 nL (AID 1184).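 Note: parasites grown inside human red blood cells in medium with human serum.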 As to conditions: P. falciparum 3D7 growth, 3 d, higher = more signal.
Assay [13] has as its target Homeobox protein Hox-A13 (Mus musculus) (UniProt Q62424). Description: inhibitors of HoxA13-DNA binding, primary screen, biochemical, fluorescence polarization, labeled oligonucleotide (AID 1185). As to conditions: 15 min, higher = more signal, called active from +8 up or from −8 down.
Assay [14] is described as follows: inhibitors of hydroxyurea-induced Chk1 phosphorylation, primary screen, imaging, HeLa, phospho-Chk1 antibody, percent positive cells (AID 1186). As to conditions: hydroxyurea-induced phospho-Chk1 immunofluorescence imaging, higher = more signal.
A short description of assay [15]: inhibitors of hydroxyurea-induced Chk1 phosphorylation, primary screen, imaging, HeLa, phospho-Chk1 nuclear intensity (AID 1187). The note with it: hydroxyurea-induced phospho-Chk1 immunofluorescence imaging, higher = more signal.

The source made the active and inactive calls. Unless noted, the rule behind the calls is not given here.

Chain of Homeobox protein Hox-A13 (Mus musculus) (Q62424 whole entry, looked up): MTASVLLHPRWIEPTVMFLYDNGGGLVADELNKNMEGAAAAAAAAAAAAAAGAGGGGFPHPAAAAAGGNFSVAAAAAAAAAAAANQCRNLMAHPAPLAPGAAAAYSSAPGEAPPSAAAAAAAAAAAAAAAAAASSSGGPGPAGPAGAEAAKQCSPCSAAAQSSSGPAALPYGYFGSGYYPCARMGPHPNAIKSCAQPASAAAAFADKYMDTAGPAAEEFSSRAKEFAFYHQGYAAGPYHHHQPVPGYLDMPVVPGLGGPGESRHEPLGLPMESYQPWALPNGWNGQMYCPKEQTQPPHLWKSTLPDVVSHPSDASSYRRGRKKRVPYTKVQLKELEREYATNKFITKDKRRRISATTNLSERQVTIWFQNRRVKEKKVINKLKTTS

On to `CS(=O)(=O)CCOC(=O)C1=CC(c2ccc(CO)cc2)=CC(c2cccs2)N(Cc2cccc(OC(F)(F)F)c2)C=C1C(=O)OCCS(C)(=O)=O` (stereo not given), for which the z-score in [1] was -0.534; in assay [2] it was -4.14 (inactive); in [3], -2.98 (inactive); in [5], 0.907 (inactive); in assay [6], 0.267 (inactive); in [7] it was -2.93 (inactive). For the same molecule, the z-score in [8] was -3.3 (inactive); in [9] it was -1.32; in assay [12], -2.5; in [13], -4.18 (inactive); in [14] it was 0.552 (inactive); in assay [15] it was 0.377 (inactive). Besides, the composite z-score was -1.08 (inactive) in assay [4], -0.22 in assay [10], 0.276 (inactive) in [11] and 0.514 in the assay with XIP peptide (Xip251-270).
Consider `CC(C)CNC(=O)[C@@]1(C)c2ccccc2C(=O)N(C(C)C)[C@H]1c1ccc(CO)cc1`, for which the z-score in assay [1] was -0.174; in assay [2], -0.128 (inactive); in assay [3], -0.434 (inactive); in assay [5], -0.273 (inactive); in [6] it was -0.207 (inactive); in assay [7], -0.314 (inactive). In addition, the z-score in assay [8] was -0.049 (inactive); in assay [9], -0.434; in [12] it was 1.22; in [13] it was -1.35 (inactive); in assay [14], 0.221 (inactive); in [15], -0.0172 (inactive). Also, the composite z-score in [4] was -0.449 (inactive); in assay [10], -0.135; in [11] it was -0.776 (inactive); in the assay with XIP peptide (Xip251-270), -0.692.
With `CCCCC(=C=CC[C@H](O)c1ccccc1OCCO)C[C@H](O)c1cc(Cl)cc(Cl)c1O`, the z-score in assay [1] is -0.268; in [2] it was -4.13 (inactive); in [3], -0.392 (inactive); in [5], 0.33 (inactive); in assay [6], 0.31 (inactive); in assay [7] it was 0.504 (inactive). Further, the z-score is 0.32 (inactive) in assay [8]; -0.45 in assay [9]; -1.09 in assay [12]; -4.23 (inactive) in [13]; 0.0899 (inactive) in assay [14]; 1.23 (inactive) in assay [15]. In addition, the composite z-score in assay [4] was -1.69 (inactive); in [10], -0.138; in assay [11] it was 0.776 (inactive); in the assay on XIP peptide (Xip251-270), 0.832.
Take `C=CCNC(=O)[C@H]1[C@@H]2C(=O)O[C@@H](c3ccccc3)[C@@H](c3ccccc3)N2[C@@H](c2ccc(OCCO)cc2)[C@]12C(=O)N(C(=O)OCCOC)c1ccc(C#CC3(O)CCCCCC3)cc12`: the z-score in assay [1] was -0.162; in [2] it was 1.33 (inactive); in [3], -0.421 (inactive); in [5], 1.79 (inactive); in assay [6], 2.43 (inactive); in [7], -0.129 (inactive). Moreover, the z-score in [8] was 1.16 (inactive); in assay [9] it was 0.393; in assay [12] it was -1.91; in [13], -0.675 (inactive); in [14], -0.124 (inactive); in assay [15] it was -0.0954 (inactive). The composite z-score in assay [4] was -1.08 (inactive); in [10] it was -0.0999; in [11], 0.404 (inactive); in the assay with XIP peptide (Xip251-270), 0.735.
Regarding `Cc1ccc(N2C(=O)c3ccccc3[C@@H](C(=O)NCC(C)C)[C@@H]2c2ccc(CO)cc2)nc1`, the z-score in assay [1] is -0.324; in assay [2], 0.0089 (inactive); in [3] it was 0.439 (inactive); in [5], 0.348 (inactive); in assay [6], -0.746 (inactive); in assay [7], 0.483 (inactive). Further, the z-score in assay [8] was 0.603 (inactive); in [9], 0.68; in [12], 0.524; in [13] it was -0.985 (inactive); in [14] it was -0.275 (inactive); in assay [15], -0.387 (inactive). Besides, the composite z-score was 0.351 (inactive) in [4], -0.148 in [10], 0.184 (inactive) in assay [11] and 0.934 in the assay on XIP peptide (Xip251-270).
As for `COc1ccc(C(=O)Nc2cccc(CN3C(=O)[C@@]4(O[C@@H](CC(=O)N5Cc6ccccc6C[C@H]5CO)[C@H]([Si](C)(C)c5ccc(OC)cc5)[C@H]4C)c4ccccc43)c2)cc1`, the z-score is -0.79 in assay [1]; 0.147 (inactive) in [2]; -3.05 (inactive) in [3]; 1.42 (inactive) in assay [5]; 1.91 (inactive) in assay [6]; 0.978 (inactive) in assay [7]. Moreover, the z-score in assay [8] was 0.621 (inactive); in assay [9] it was -1.99; in assay [12], -2.64; in assay [13], -3.18 (inactive); in assay [14], -0.0924 (inactive); in [15] it was 0.071 (inactive). Moreover, the composite z-score in assay [4] was -4.98 (inactive); in [10], -0.0525; in [11] it was 1.44 (inactive); in the assay on XIP peptide (Xip251-270), 0.698.
In the case of `CCCNC(=O)[C@@]1(c2ccc([N+](=O)[O-])cc2)CC(=O)N(CC23CC4CC(CC(C4)C2)C3)[C@@H]1c1ccc(CO)cc1I`, the z-score was -2.95 in assay [1]; 0.285 (inactive) in assay [2]; -3.47 (inactive) in assay [3]; 0.32 (inactive) in [5]; 1.34 (inactive) in assay [6]; -0.643 (inactive) in assay [7]. Also, the z-score in assay [8] is 0.198 (inactive); in assay [9] it was -4.07; in [12] it was -1.55; in assay [13], -3.75 (inactive); in assay [14], -0.28 (inactive); in [15] it was -0.51 (inactive). For the same molecule, the composite z-score in assay [4] is 0.286 (inactive); in [10] it was -0.0749; in [11], 1.18 (inactive); in the assay with XIP peptide (Xip251-270), 0.59.
As to `O=[N+]([O-])c1ccc(C[n+]2ccc(CCCO)cc2)o1`, the z-score in assay [1] is -1.32; in assay [2], -7.77 (inactive); in assay [3], -1.27 (inactive); in assay [5], 0.0214 (inactive); in assay [6], 0.379 (inactive); in assay [7], -1.4 (inactive). Further, the z-score is -0.841 (inactive) in [8]; -0.211 in [9]; -1.28 in assay [12]; -2.88 (inactive) in assay [13]; -0.0644 (inactive) in [14]; 0.492 (inactive) in assay [15]. Also, the composite z-score in [4] is 0.403 (inactive); in assay [10] it was 0.905; in assay [11], 0.46 (inactive); with XIP peptide (Xip251-270), 0.968.
`CCCC[C@@H]1C[C@H]1[C@@H](NC(=O)c1ccccc1)c1ccccc1`: the z-score is 0.237 in [1]; 1.21 (inactive) in [2]; -0.694 (inactive) in [3]; -0.471 (inactive) in assay [5]; 0.601 (inactive) in assay [6]; 0.104 (inactive) in assay [7]. Also, the z-score in assay [8] is 0.233 (inactive); in [9] it was -1.07; in [12], 0.328; in assay [13], -1.46 (inactive); in assay [14] it was 0.072 (inactive); in [15], -0.0583 (inactive). In addition, the composite z-score in [4] is -0.113 (inactive); in assay [10], -0.0289; in assay [11], -0.33 (inactive); in the assay with XIP peptide (Xip251-270), -0.302.
As for `COCCOC(=O)N1C(=O)[C@@]2(c3cc(C#CCCO)ccc31)[C@H](c1ccc(O)cc1)N1[C@H](c3ccccc3)[C@H](c3ccccc3)OC(=O)[C@H]1[C@@H]2C(=O)N1CCCCCCC1`, the z-score in assay [1] was -0.681; in assay [2], 0.015 (inactive); in assay [3], -0.216 (inactive); in assay [5], 0.915 (inactive); in [6], 0.38 (inactive); in assay [7] it was 0.27 (inactive). Besides, the z-score in [8] was -0.002 (inactive); in [9], -0.98; in assay [12] it was -0.0358; in [13] it was -1.14 (inactive); in assay [14], -0.0035 (inactive); in assay [15] it was -0.334 (inactive). The composite z-score in [4] was 0.232 (inactive); in assay [10] it was 0.23; in assay [11], 0.449 (inactive); with XIP peptide (Xip251-270), 0.723.
